ATXN2 expr inh = reduces ATXN2 reporter expression in HEK-293 cells; Potency, µM (series often up to 57 µM), for the others: at the top dose activity change, negative = inhibition, most hits filed as inhibitors; AID 1745845; HEK-293 ATXN2-luciferase reporter, luminescence, 24 h; hit rate 0.72% among 360,000; also: potency is read from the fitted curve at half-maximal effect; % is scaled to controls: 0 for no effect and ±100 for the full control effect; nearly all actives have a fitted effect of over 55% in size
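qHTS (up to 57 uM final) was run with 24 h compound exposure of reporter cells at 37 °C. Each well was multiplexed: SteadyGlo luminescence measured ATXN2-luciferase expression after a fluorogenic Gly-Phe-AFC viability readout (25 uM final).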
HepG2 viability = HepG2 cytotoxicity, counter-screen for TGF-b inhibitors; HepG2 CAGA-GFP viability, ATP luminescence, 18 h; Potency, µM (titrated, usually from 46.1 µM), for the others: at the top dose activity change, negative = cytotoxicity, hits mostly cytotoxic; hit rate 0.76% among 410,000; AID 588856; also: potency is read from the fitted curve at half-maximal effect
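HepG2 CAGA-GFP cells (1000/well, DMEM with 1% FBS) received compound, then TGF-beta at 500 pg/mL final, and were incubated 18 hours at 37 degrees C. Viability was read by CellTiter-Glo luminescence. Media-only wells were set as complete cell-killing and DMSO as no toxicity.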
DRD3 agonist = D3 dopamine receptor (human) agonism; hit rate 0.58% among 410,000; AID 652048; D3R DiscoveRx beta-arrestin cells, luminescence, 90 min; P35462; max activation, %; in the data active = max activation above about 30%; also: 0% is about no effect
Target sequence (P35462 whole entry, looked up): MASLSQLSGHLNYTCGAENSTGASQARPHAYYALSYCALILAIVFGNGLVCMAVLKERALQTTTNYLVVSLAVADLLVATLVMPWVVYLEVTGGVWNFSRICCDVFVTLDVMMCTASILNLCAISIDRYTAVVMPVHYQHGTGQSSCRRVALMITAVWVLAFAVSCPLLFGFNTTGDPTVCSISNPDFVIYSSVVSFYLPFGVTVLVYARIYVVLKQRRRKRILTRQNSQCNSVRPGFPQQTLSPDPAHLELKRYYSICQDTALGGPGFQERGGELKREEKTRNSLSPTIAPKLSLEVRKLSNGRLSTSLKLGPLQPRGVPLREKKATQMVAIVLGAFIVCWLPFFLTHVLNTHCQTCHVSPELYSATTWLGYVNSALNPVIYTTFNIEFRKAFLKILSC
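Cells at 1500/well, incubated overnight, then treated with pinned compounds (dopamine as control) for 90 min at 37 degrees C. DiscoveRx reagent added for 30 - 60 minutes at room temperature; luminescence read.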
ATXN viability = cell viability loss in ATXN counter-screen. S2 cells (HEK-293 line with an ATXN2-luciferase reporter) viability, CellTiter-Fluor protease fluorescence, 24 h. Potency, µM (top dose mostly 56.7 µM), most hits filed as cytotoxic. hit rate 0.49% among 400,000; also: potency is read from the fitted curve at half-maximal effect; nearly all actives have a fitted effect of over 40% in size
DRD3 antagonist = antagonists of human D3 dopamine receptor. max response, negative = inhibition, %. D3R cells, DiscoveRx beta-arrestin luminescence, antagonist mode; active compounds read low. P35462. hit rate 2.5% among 360,000; in the data active = max response below about -50%; inconclusive = no clear call, values can overlap the other calls; also: % is scaled to controls: 0 for no effect and ±100 for the full control effect
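Cells expressing the human receptor were seeded at 1500 cells/well, incubated overnight at 37 degrees C in 5% CO2, then exposed to library compounds with dopamine controls for 90 minutes at 37 degrees C before luminescent detection.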
TGFb inhibitor = blocks TGF-b signaling; hit rate 1.2% among 410,000; Potency, µM (titrated, usually from 46.1 µM), inactives show at the top dose activity, negative = inhibition, most hits filed as inhibitors; HepG2 CAGA-GFP TGF-b/SMAD3 reporter, GFP fluorescence, 18 h; TGF-beta stimulated, 500 pg/mL final; also: potency is read from the fitted curve at half-maximal effect; % is scaled to controls: 0 for no effect and ±100 for the full control effect; nearly all actives have a fitted effect of over 65% in size
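Inhibition was scored as loss of TGF-beta-induced (500 pg/mL final, 18 hours, 37 degrees C) GFP in HEPG2 cells carrying a CAGA-GFP reporter, in DMEM with 1% FBS. Well GFP was summed per cell; Activity was normalised to unstimulated and stimulated DMSO wells, then concentration-response fitting.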
* hit, by the source's call; i = inactive; u = inconclusive; x = no result given; ! = a repeat was not active; [ ] = remark or other dose. Rows were chosen to be rich in hits. Some 4.7% of all compounds tested hit in one or more screens of this group. Unless noted, calls follow the shape of the dose curve; as a rule, active = well fitted curve in the direction sought with a large enough effect; inconclusive = small, poorly fitted or top-dose-only effect, or another doubt; inactive = no such curve, though single readings can be large; an effect the other way counts as inactive or inconclusive.

SMILES | ATXN2 expr inh | HepG2 viability | DRD3 agonist | ATXN viability | DRD3 antagonist | TGFb inhibitor
Cc1occc1C(=O)N/N=C/c1sc(N2CCOCC2)nc1-c1ccccc1 | -4% | -16% | 5 | i | -54* | 4%
COc1ccccc1C1CN(CC(=O)N[C@H]2CCCCNC2=O)Cc2ccccc2O1 (some centres undefined) | x | x | x | i | x | x
O=C1C2C(c3ccccc3)CC=CC2[C@H](c2ccc(C(F)(F)F)cc2)N1Cc1ccccc1 (some centres undefined) | u | -33% | 1 | x | 0 | u
COc1ccc(C(CCNCc2ccc(OC(C)C)cc2)C(C)C)cc1 (centres undefined) | u | 22µM* | -11 | u | -7 | u
CCCC(=O)Nc1ncnc2c1ncn2[C@@H]1O[C@H]2COP(=O)(O)O[C@@H]2[C@@H]1OC(=O)CCC | x | x | x | i | x | x
CSc1ccc(CN2CCc3c([nH]c4ccccc34)C2)cc1 | -19% | -23% | -11 | u | u | u
CCOc1ccccc1NS(=O)(=O)c1cc(-c2cnc(C3CC3)o2)ccc1C | 5% | -49% | -31 | i | x | -25%
CCC(=O)Nc1cc2[nH]c(=O)cc(C)c2cc1C | -18% | -5% | 3 | x | 6 | 20%
CN1c2ccsc2C(O)=C(C(=S)Nc2ccc(F)c(Cl)c2)S1(=O)=O | 3% | -27% | 0 | i | -93* | 4%
FCCCOc1ccc(/C=N/OCc2c(Cl)cccc2Cl)cc1 | 11% | -7% | -3 | i | -65* | 1%
CC(C)C[C@H](NC(=O)[C@@H](NC(=O)c1cccc(-c2ccccc2)n1)[C@@H](C)O)B(O)O | 0.061µM* | x | x | x | x | x
Cc1ccc(CNC(=O)c2oc3c(c2C)-c2nn(Cc4ccc(Cl)cc4)cc2CC3)cc1 | x | -15% | -5 | x | x | 0%
COc1cccc(/C=N/NC(=O)N/N=C/c2cccc(OC)c2O)c1O | u | -11% | 21 | i | -4 | -10%
CCCCCC(C)n1[nH]c(=O)cc1N (centres undefined) | -6% | -48% | 4 | i | -109* | u
Cc1ccc(C)c(NC(=O)CCN2CCN(c3ccccc3F)CC2)c1 | x | -17% | 15 | i | -64* | -9%
CC(C)(C)OC(=O)N1CCC(NC(=O)c2nc[nH]c2C(=O)N2CCN(c3ccccc3)CC2)CC1 | -16% | -6% | 51* | i | 9 | -12%
CCCn1cc(S(=O)(=O)c2ccccc2)c(=O)c2cc(F)c(N3CCCC3)cc21 | 6% | 5% | 7 | i | x | -4%
CCCc1ccc(S(=O)(=O)N2CCC(c3nnc(-c4cccc(C)c4)o3)CC2)cc1 | 10µM* | -17% | -10 | x | x | u
CN1CCN(Cc2c(C#N)c3ccccc3n2C)CC1 | -4% | -26% | -5 | u | -6 | u
CCCN1CCC(=O)N([C@H](COc2ccccc2)CC(C)C)CC1 | 4% | 4% | -39 | i | -58* | u
C=CCn1c(SCC(=O)Nc2cc3oc4ccccc4c3cc2OC)nnc1-c1cnccn1 | -19% | -25% | 3 | i | 9 | -2%
Cc1c(Cl)cccc1-c1ccc(C(=O)Nc2ccc(F)cc2)o1 | -12% | -105% | -18 | i | x | u
O=C(CN1C2=NCCN2c2ccccc21)c1ccc2c(c1)OCO2 | -34% | -8% | -10 | 16µM* | -15 | -25%
CCc1ccc(NC(=O)CSC2=Nc3ccccc3C3=NC(CC(=O)NCc4ccc5c(c4)OCO5)C(=O)N23)cc1 (centres undefined) | 8% | -29% | -26 | 25µM* | x | -33%
Cc1cc(C)n2nc(NCc3cccc(Br)c3)nc2n1 | 7% | 7% | 5 | i | u | -15%
SMILES | ATXN2 expr inh | HepG2 viability | DRD3 agonist | ATXN viability | DRD3 antagonist | TGFb inhibitor
CN1CCN(C(=S)NCCc2ccccc2)CC1 | 23% | -20% | -16 | i | -87* | -12%
C=C1C(=O)[C@]23C[C@H]1CC[C@H]2[C@]1(C)[C@@H](OC(C)=O)CC[C@@](C)(C(=O)O)[C@H]1C[C@@H]3OC(C)=O | 18µM* | -85% | -3 | u | -2 | 10µM*
c1ccc(CNCCCNCCCCNCCCNCc2ccccc2)cc1 | 28µM* | 7.9µM* | -2 | u | 22 | u
Cc1ccc(/C=C2\SC(=S)N(CC(=O)Nc3cccnc3)C2=O)cc1 | 1%[11.3 µM] | 1% | 3 | i | 3 | 18%
C[C@H](CO)N1C[C@H](C)[C@H](CN(C)Cc2ccncc2)Oc2ccc(NC(=O)Nc3ccc(C(F)(F)F)cc3)cc2CC1=O | u | -59% | -3 | 28µM* | -28 | 13µM*
COc1ccc(Br)cc1S(=O)(=O)N(CC(=O)N1CCOCC1)c1ccccc1 | -5% | -20% | -7 | i | -120* | 2%
CCCOc1cccn2c(N(C)C(=O)c3ccccc3F)c(CC)nc12 | 0% | -38% | -9 | i | -72* | u
COc1ccc(-c2ccc(OC)c([C@H]3[C@H]4C=CC[C@@H](C)[C@@H]4C(=O)N3Cc3ccccc3)c2)cc1OC | 3% | -1% | -20 | i | -21 | -5%
Cc1cc(C(C)(C)C)cc(C)c1S(=O)(=O)N1CC(=O)Nc2ccccc21 | -17% | 13µM* | -1 | i | -5 | u
CCN(C(=O)CSc1nc(-c2ccc(C(C)C)cc2)no1)c1ccccc1 | -19% | 102% | 4 | i | x | 100%
CCOC(=O)c1sc(N2C(=O)c3oc4ccc(F)cc4c(=O)c3C2c2cccc(OC)c2)nc1C (centres undefined) | x | 3% | 4 | x | x | -21%
Cc1ccc([C@H]2C[C@@H](O)[C@H](n3cc(-c4ccc(F)cc4)nn3)CN2C(=O)C2CCCCC2)cc1 | u | -32% | 1 | x | 20 | 13µM*
Cc1ccc2c(c1)CN(CCC(=O)NCc1cc(C)n(C)n1)CC(C)O2 (centres undefined) | x | x | x | i | x | x

Screening data: PubChem, National Center for Advancing Translational Sciences (NCATS)
